Measured values: PubChem BioAssay (Tox21)
Inconclusive results are not listed. Activity calls are given as the source filed them. Calls come from the whole dose curve; as a rule, active = well fitted cell-killing curve with a large enough effect in the repeat runs; inconclusive = weak or mixed curves, or effect the other way; inactive = flat fitted curve, though single readings scatter.

assay: qHTS assay to identify small molecule agonists of the TGF-beta/Smad signaling pathway - cell viability counter screen (AID 1346829); details: SBE-bla HEK293T viability, CellTiter-Glo luminescence, 5 h; series mostly up to 76.8 µM; note: top concentration of the series differs between compounds; nearly all actives have a fitted effect of over 45% in size
Source text: National Center for Advancing Translational Sciences [NCATS]
NIH Chemical Genomics Center [NCGC]
U.S. Environmental Protection Agency [EPA]
National Institutes of Environmental Health Sciences [NIEHS]
National Toxicology Program [NTP]
U.S. Food and Drug Administration [FDA]
Transforming growth factor beta (TGF-beta) superfamily consists of a large number of structurally related dimeric proteins that act as hormones or local mediators in regulating a wide range of biological functions. This superfamily includes TGF-betas themselves, the bone morphogenetic proteins (BMPs) and the activins. These ligands induce oligomerization of serine/threonine receptor kinases and phosphorylate the cytoplasmic signaling molecules of Smad protein family. CellSensor SBE-bla HEK 293T cell line (Life Technologies, Carlsbad, CA), responsive to TGF-beta was used to screen Tox21 10K compound library for identification of agonists/antagonists of the Smad signaling pathway. This cell line contains a beta-lactamase reporter gene under control of the Smad binding element (SBE) stably integrated into HEK 293T cells. Also cytotoxicity of the compounds was tested in parallel by measuring the cell viability using CellTiter-Glo assay system in the same wells.
Tox21 Assay Protocol Summary:
SBE-bla HEK 293T cells were dispensed at 4,000/well in 6 uL of assay medium into black wall/clear-bottom 1536-well plates using a Multidrop Combi (ThermoFisher Scientific, Waltham, MA) dispenser. After the assay plates were incubated at 37 C and 5% CO2 for an overnight, 23 nL of compounds dissolved in DMSO, positive controls or DMSO only was transferred to the assay plate by a Pintool station (Kalypsys, San Diego, CA). The assay plates were incubated at 37 C and 5% CO2 for 5 hr. One uL of LiveBLAzer B/G FRET substrate (Life Technologies) was added using a Flying Reagent Dispenser (FRD, Aurora Discovery, San Diego, CA) and the plates were incubated at room temperature for 2 hr. Fluorescence intensity (405 nm excitation, 460 nm and 530 nm emissions) was measured using an Envision plate reader (PerkinElmer, Shelton, CT). For cytotoxicity read, 4 uL of CellTiter-Glo reagent (Promega Corporation, Madison, WI) was added to each well of the assay plates using FRD. After 30min incubation at room temperature, the luminescence intensity was measured using ViewLux plate reader (PerkinElmer).
% is set by controls: 0 for no effect and ±100 for the full control effect.

**Q.** For CCn1ccc(NS(=O)(=O)c2ccc(N)cc2)nc1=O, which outcome is on record?
**A.** Its outcome is “inactive”.

**Q.** For O=P(O)(O)OP(=O)(O)O, which outcome is on record?
**A.** The outcome was “inactive”.

**Q.** With CC(C)(C)NC(N)=O as the compound, how does the outcome read?
**A.** The outcome was “inactive”.

**Q.** Which outcome does the source give for COCCOCCOCCOCCO here?
**A.** Its outcome is “inactive”.

**Q.** For CCCCCCOC(=O)CC, which outcome is on record?
**A.** Its outcome is “inactive”.

**Q.** Which outcome does the source give for C[C@H](N)[C@H](O)c1cccc(O)c1 here?
**A.** Its outcome is “inactive”.

**Q.** With FC(F)(F)c1ccccc1-n1ccnc1 as the compound, how does the outcome read?
**A.** The outcome was “inactive”.

**Q.** With CCCCCCCCC1CCC(=O)O1 (stereo not given) as the compound, how does the outcome read?
**A.** The outcome was “inactive”.

**Q.** Which outcome does the source give for N#Cc1ccc(C(=O)O)cc1 here?
**A.** The outcome was “inactive”.

**Q.** Which outcome does the source give for Cc1[nH]cnc1-c1ccc(Cl)cc1 here?
**A.** Its outcome is “inactive”.

**Q.** For CC(=O)c1ccc2c(c1)Cc1ccccc1-2, which outcome is on record?
**A.** The outcome was “inactive”.

**Q.** Which outcome does the source give for CCCCOCCOC(=O)COc1nc(Cl)c(Cl)cc1Cl here?
**A.** Its outcome is “inactive”.

**Q.** With COc1cc(N)ccc1C as the compound, how does the outcome read?
**A.** Its outcome is “inactive”.

**Q.** With C=CC(OCC)OCC as the compound, how does the outcome read?
**A.** Its outcome is “inactive”.

**Q.** With O=C(O)c1ccc(Cl)cc1Cl as the compound, how does the outcome read?
**A.** Its outcome is “inactive”.

**Q.** For NCCS, which outcome is on record?
**A.** Its outcome is “inactive”.

**Q.** For Cc1c(I)c(=O)n(-c2ccccc2)n1C, which outcome is on record?
**A.** Its outcome is “inactive”.

**Q.** For Oc1ccccc1-c1nnco1, which outcome is on record?
**A.** Its outcome is “inactive”.

**Q.** With CCCCCCCC/C=C\CCCCCCCC(=O)OCCCC as the compound, how does the activity change, negative = cytotoxicity read?
**A.** Its activity change, negative = cytotoxicity is 0.118% [at 15.8 µM] (inactive).

**Q.** With CC(=O)N[C@@H](CCC(=O)O)C(=O)O as the compound, how does the outcome read?
**A.** The outcome was “inactive”.

**Q.** For CC(=O)Nc1ccc(S(=O)(=O)Cl)cc1, which outcome is on record?
**A.** The outcome was “inactive”.

**Q.** For CN=C(NC#N)Nc1ccc(C2=NNC(=O)CC2C)cc1 (stereo not given), which outcome is on record?
**A.** The outcome was “inactive”.

**Q.** For C[Si](C)=O, which activity change, negative = cytotoxicity is on record?
**A.** The activity change, negative = cytotoxicity was 3.98% [at 6.97 µM] (inactive).

**Q.** Which outcome does the source give for Cc1ccc(S(=O)(=O)O)c(C)c1 here?
**A.** Its outcome is “inactive”.

**Q.** Which outcome does the source give for N[C@@H](CCC(=O)Nc1ccc([N+](=O)[O-])cc1)C(=O)O here?
**A.** The outcome was “inactive”.

**Q.** Which activity change, negative = cytotoxicity does the source give for Oc1cn2c(n1)Nc1ccc(Cl)c(Cl)c1C2 here?
**A.** Its activity change, negative = cytotoxicity is -0.153% [at 15.8 µM] (inactive).

**Q.** For CCCCCCOc1ccccc1C(N)=O, which outcome is on record?
**A.** Its outcome is “inactive”.

**Q.** With NC(CO)C(=O)NNCc1ccc(O)c(O)c1O (stereo not given) as the compound, how does the outcome read?
**A.** Its outcome is “inactive”.

**Q.** With O=C1c2ccccc2C(=O)c2cc(S(=O)(=O)O)ccc21 as the compound, how does the outcome read?
**A.** The outcome was “inactive”.

**Q.** Which outcome does the source give for CCCOC(=O)C(C)O (stereo not given) here?
**A.** The outcome was “inactive”.

**Q.** Which outcome does the source give for CC(S)C(=O)NCC(=O)O (stereo not given) here?
**A.** Its outcome is “inactive”.

**Q.** For CC(C)NCC(O)COc1ccc(COCCOC(C)C)cc1 (stereo not given), which outcome is on record?
**A.** The outcome was “inactive”.

**Q.** For O=S(=O)(O)CCN1CCN(CCO)CC1, which outcome is on record?
**A.** The outcome was “inactive”.

**Q.** With CC(=O)Nc1cccc(C)c1 as the compound, how does the outcome read?
**A.** The outcome was “inactive”.

**Q.** For O=C1O[C@@H]2[C@@H](O)[C@H](O)O[C@@H]2[C@H]1O, which outcome is on record?
**A.** The outcome was “inactive”.

**Q.** For CCCC(=O)C(C)=O, which outcome is on record?
**A.** The outcome was “inactive”.

**Q.** Which outcome does the source give for CCOCCOCCOCC here?
**A.** Its outcome is “inactive”.

**Q.** With Cc1cccc(OCC(O)CNC(C)(C)C)c1C (stereo not given) as the compound, how does the outcome read?
**A.** The outcome was “inactive”.

**Q.** For CCOCCOC(=O)/C=C/c1ccc(OC)cc1, which outcome is on record?
**A.** The outcome was “inactive”.

**Q.** For C[C@@H](O)[C@H]1C(=O)N2C(C(=O)O)=C(SCCN=CN)C[C@H]12, which outcome is on record?
**A.** Its outcome is “inactive”.
